Test results from the supplement of paper PMC10849652.
Targets with a hit are over-represented here; the source holds about 8,800 in all. About 0.5% of all pairs of compound and target were hits.

Columns and labels:
Test in all cases: log2 fold change, soluble protein after heating vs DMSO (PISA); higher = thermal stabilisation; K562 lysate, 10 uM; active = over 0.2 and 3.5 SD of the protein, either way, in both replicates (recomputed)
[1] = compound: NCC(=O)Nc1ccc(-n2nc(C(F)(F)F)cc2-c2ccc3c(ccc4ccccc43)c2)cc1
Method in brief: (§1)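 Thermal stability, expressed as log-two fold change relative to solvent controls, is given from duplicates. Crude K562 extract in PBS pH 7.4 with 1 mM MgCl2, at 1 mg/mL protein, was treated with 10 μM compound for 30 min and heated in aliquots for 3 min across 48°C-58°C. After pooling, adjustment to 0.5% NP-40 at 4°C and centrifugation at 21,000xg for 90 min, supernatant protein was measured by TMTpro 16plex LC-MS/MS with channel sums equalised.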

vorinostat = compound: O=C(CCCCCCC(=O)Nc1ccccc1)NO [vorinostat]
Method in brief: as §1

silmitasertib = compound: O=C(O)c1ccc2c(c1)nc(Nc1cccc(Cl)c1)c1ccncc12 [silmitasertib]
Method in brief: as §1

[2] = compound: O=C1NC(=O)C(c2cnc3ccccn23)=C1c1cn2c3c(cc(F)cc13)CN(C(=O)N1CCCCC1)CC2
Method in brief: as §1

entospletinib = compound: c1cn2cc(-c3ccc4cn[nH]c4c3)nc(Nc3ccc(N4CCOCC4)cc3)c2n1 [entospletinib]
Method in brief: as §1

Measured: log2 fold change

S100A6 (UniProt P06703)
inactive: [1] 0.064 | vorinostat 0.136 | silmitasertib -0.036 | [2] -0.071 | entospletinib -0.005

SAMHD1 (UniProt Q9Y3Z3)
active: vorinostat -0.352
inactive: [1] -0.012 | silmitasertib -0.002 | [2] 0.032 | entospletinib 0.031

RASA3 (UniProt Q14644)
inactive: [1] -0.022 | silmitasertib -0.08 | [2] -0.015 | entospletinib 0.017
active: vorinostat -0.361

RBM42 (UniProt Q9BTD8)
Sequence of UniProt Q9BTD8 (Q9BTD8 whole entry, looked up): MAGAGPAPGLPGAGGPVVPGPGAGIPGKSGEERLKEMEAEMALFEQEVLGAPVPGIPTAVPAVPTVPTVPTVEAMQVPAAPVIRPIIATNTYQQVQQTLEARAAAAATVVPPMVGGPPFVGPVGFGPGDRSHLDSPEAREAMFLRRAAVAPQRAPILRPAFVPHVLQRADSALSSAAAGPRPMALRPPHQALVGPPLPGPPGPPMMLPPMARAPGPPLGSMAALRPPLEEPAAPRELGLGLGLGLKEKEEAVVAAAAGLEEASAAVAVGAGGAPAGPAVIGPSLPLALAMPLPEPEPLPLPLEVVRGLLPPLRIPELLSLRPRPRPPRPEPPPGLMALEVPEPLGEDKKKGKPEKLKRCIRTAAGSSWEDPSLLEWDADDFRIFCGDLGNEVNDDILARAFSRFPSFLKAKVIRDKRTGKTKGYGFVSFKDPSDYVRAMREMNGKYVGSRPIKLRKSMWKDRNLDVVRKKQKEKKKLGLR
inactive: [1] 0.19 | vorinostat -0.04 | silmitasertib -0.031 | [2] 0.018 | entospletinib -0.058

S100A11 (UniProt P31949)
Sequence of UniProt P31949 (P31949 whole entry, looked up): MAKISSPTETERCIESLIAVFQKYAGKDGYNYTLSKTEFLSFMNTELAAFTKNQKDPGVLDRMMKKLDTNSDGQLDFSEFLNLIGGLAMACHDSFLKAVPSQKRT
inactive: [1] -0.085 | vorinostat 0.106 | silmitasertib -0.057 | [2] 0.046 | entospletinib -0.045

RFC2 (UniProt P35250)
active: vorinostat -0.506
inactive: [1] -0.027 | silmitasertib 0.043 | [2] -0.017 | entospletinib 0.004

SAR1B (UniProt Q9Y6B6)
Sequence of UniProt Q9Y6B6 (Q9Y6B6 whole entry, looked up): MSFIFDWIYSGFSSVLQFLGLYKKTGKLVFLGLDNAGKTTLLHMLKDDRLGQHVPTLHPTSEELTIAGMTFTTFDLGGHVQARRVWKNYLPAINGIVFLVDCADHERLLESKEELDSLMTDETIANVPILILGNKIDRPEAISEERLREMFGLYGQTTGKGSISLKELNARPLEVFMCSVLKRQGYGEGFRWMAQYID
inactive: [1] -0.083 | vorinostat 0.155 | silmitasertib -0.103 | [2] -0.044 | entospletinib -0.053

SESN2 (UniProt P58004)
Sequence of UniProt P58004 (P58004 whole entry, looked up): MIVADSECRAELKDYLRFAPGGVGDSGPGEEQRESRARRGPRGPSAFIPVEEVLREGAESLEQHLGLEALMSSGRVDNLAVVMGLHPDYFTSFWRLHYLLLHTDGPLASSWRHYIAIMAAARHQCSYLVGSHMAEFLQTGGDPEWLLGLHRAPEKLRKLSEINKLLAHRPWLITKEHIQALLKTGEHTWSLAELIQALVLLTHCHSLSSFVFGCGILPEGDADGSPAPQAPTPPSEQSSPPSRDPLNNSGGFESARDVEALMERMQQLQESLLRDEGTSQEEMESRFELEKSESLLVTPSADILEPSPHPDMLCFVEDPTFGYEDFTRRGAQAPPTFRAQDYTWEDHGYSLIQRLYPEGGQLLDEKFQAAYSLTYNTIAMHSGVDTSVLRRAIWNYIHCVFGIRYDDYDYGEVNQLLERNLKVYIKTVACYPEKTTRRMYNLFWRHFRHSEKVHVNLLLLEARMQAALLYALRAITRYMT
active: vorinostat -0.367
inactive: [1] 0.006 | silmitasertib 0.066 | [2] 0.022 | entospletinib 0.073

RPS6KA3 (UniProt P51812)
Sequence of UniProt P51812 (P51812 whole entry, looked up): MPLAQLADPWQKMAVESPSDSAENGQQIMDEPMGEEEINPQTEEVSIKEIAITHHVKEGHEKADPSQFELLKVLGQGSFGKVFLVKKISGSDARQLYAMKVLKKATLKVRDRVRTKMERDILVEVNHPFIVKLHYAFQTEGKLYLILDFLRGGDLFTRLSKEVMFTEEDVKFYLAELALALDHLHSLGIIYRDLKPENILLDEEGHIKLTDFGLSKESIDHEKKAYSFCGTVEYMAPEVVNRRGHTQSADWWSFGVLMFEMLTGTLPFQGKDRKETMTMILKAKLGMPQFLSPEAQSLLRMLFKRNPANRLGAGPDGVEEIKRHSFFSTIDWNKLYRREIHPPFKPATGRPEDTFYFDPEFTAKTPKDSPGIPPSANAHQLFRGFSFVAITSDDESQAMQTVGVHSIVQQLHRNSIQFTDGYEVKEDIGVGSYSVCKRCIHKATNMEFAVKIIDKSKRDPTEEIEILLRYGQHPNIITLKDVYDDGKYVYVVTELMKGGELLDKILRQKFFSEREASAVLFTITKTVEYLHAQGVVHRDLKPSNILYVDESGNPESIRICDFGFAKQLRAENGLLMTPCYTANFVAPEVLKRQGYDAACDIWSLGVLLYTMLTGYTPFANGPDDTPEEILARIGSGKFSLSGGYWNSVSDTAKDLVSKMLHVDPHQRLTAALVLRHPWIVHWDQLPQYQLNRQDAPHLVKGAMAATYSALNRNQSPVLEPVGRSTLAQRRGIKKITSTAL
inactive: [1] -0.017 | vorinostat -0.384 | silmitasertib 0.362 | [2] 0.181 | entospletinib -0.052

RAPGEF4 (UniProt Q8WZA2)
inactive: [1] 0.219 | vorinostat 0.143 | silmitasertib -0.09 | [2] 0.353 | entospletinib 0.014

QTRT2 isoform 4 (UniProt Q9H974)
inactive: [1] 0.004 | vorinostat 0.079 | silmitasertib -0.011 | [2] -0.007 | entospletinib 0.022

RPS9 (UniProt P46781)
inactive: [1] -0.03 | vorinostat 0.125 | silmitasertib 0.042 | [2] 0.002 | entospletinib 0.004

RPS4X (UniProt P62701)
inactive: [1] 0.008 | vorinostat 0.106 | silmitasertib 0.028 | [2] 0.015 | entospletinib 0.016

RIOK3 (UniProt O14730)
Sequence of UniProt O14730 (O14730 whole entry, looked up): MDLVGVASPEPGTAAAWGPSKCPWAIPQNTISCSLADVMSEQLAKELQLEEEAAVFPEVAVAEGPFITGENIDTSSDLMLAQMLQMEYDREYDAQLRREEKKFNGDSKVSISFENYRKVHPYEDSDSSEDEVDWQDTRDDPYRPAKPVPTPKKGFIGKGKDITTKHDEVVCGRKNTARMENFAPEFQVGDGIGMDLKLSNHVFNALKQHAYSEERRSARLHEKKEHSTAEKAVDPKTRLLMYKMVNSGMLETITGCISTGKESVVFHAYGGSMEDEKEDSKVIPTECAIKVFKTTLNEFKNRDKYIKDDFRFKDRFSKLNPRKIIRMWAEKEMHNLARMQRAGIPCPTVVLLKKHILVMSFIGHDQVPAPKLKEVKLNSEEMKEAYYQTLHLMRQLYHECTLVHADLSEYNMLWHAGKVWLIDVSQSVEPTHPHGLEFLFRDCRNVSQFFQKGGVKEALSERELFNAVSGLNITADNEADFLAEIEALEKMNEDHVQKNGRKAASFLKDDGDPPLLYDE
inactive: [1] -0.024 | silmitasertib -0.017 | [2] -0.024 | entospletinib -0.004
active: vorinostat -0.605

RCC1 isoform 2 (UniProt P18754)
Sequence of UniProt P18754 (P18754 whole entry, looked up): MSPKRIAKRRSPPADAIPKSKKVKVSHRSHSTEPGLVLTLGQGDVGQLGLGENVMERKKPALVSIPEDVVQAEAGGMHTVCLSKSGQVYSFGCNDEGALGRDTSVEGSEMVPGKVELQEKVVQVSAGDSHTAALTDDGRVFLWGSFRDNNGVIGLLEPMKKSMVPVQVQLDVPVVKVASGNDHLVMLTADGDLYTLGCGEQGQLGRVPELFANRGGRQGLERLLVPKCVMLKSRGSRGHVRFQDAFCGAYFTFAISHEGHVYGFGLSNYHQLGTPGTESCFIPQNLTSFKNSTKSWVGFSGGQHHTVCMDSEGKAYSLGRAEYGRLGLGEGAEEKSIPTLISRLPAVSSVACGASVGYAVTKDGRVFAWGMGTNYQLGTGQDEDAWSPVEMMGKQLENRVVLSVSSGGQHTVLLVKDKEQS
inactive: [1] 0.009 | silmitasertib 0.034 | [2] 0.051 | entospletinib -0.014
active: vorinostat -0.381

REEP5 (UniProt Q00765)
Sequence of UniProt Q00765 (Q00765 whole entry, looked up): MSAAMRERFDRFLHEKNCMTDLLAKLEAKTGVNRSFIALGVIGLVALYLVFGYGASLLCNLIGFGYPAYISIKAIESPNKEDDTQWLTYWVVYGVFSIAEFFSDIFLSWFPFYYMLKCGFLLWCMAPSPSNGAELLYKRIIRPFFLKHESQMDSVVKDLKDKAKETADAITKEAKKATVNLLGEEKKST
inactive: [1] -0.034 | vorinostat 0.001 | silmitasertib -0.025 | [2] 0.02 | entospletinib 0.015

SERINC3 (UniProt Q13530)
Sequence of UniProt Q13530 (Q13530 whole entry, looked up): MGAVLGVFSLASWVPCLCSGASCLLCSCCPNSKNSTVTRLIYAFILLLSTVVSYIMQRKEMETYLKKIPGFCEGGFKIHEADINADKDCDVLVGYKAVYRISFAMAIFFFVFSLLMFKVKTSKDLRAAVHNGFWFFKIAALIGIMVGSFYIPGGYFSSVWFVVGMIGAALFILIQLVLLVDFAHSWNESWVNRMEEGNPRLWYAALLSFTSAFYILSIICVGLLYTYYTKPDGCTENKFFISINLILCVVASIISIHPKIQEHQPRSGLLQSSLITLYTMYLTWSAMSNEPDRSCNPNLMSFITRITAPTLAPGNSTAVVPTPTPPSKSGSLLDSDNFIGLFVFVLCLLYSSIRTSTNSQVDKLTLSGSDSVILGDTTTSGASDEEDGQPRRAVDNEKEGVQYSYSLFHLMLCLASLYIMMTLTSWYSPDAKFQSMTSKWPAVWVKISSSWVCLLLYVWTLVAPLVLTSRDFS
inactive: [1] -0.027 | vorinostat 0.019 | silmitasertib -0.012 | [2] 0.017 | entospletinib 0.024

SEC24D isoform 2 (UniProt O94855)
Sequence of UniProt O94855 (O94855 whole entry, looked up): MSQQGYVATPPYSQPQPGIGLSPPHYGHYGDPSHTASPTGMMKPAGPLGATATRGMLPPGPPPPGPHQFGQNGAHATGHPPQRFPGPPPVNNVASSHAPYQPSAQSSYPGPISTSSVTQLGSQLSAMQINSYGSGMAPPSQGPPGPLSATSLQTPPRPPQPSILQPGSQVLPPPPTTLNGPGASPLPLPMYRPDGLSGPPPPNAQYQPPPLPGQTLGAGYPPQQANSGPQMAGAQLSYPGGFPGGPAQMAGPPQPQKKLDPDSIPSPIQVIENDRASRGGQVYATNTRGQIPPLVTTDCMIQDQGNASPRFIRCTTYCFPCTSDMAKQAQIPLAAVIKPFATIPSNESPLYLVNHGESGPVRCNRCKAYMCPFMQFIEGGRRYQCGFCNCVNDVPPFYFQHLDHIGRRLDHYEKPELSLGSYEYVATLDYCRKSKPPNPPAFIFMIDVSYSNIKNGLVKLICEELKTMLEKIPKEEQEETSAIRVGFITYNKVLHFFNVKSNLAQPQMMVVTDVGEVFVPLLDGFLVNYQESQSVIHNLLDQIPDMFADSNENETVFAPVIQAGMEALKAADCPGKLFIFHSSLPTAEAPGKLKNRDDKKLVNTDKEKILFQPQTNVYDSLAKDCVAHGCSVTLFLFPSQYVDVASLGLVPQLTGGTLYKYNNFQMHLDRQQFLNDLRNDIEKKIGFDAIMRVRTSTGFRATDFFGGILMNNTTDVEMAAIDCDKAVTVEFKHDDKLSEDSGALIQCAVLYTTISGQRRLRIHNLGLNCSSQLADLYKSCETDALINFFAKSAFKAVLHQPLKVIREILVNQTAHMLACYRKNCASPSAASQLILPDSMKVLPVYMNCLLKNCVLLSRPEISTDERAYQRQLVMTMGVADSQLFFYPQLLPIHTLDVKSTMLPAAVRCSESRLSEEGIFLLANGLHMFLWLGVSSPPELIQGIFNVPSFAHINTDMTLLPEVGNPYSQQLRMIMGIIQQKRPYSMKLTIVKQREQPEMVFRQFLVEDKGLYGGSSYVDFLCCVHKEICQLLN
inactive: [1] -0.017 | silmitasertib 0.037 | [2] -0.013 | entospletinib -0.003
active: vorinostat -0.251

RIOK2 (UniProt Q9BVS4)
inactive: [1] -0.022 | vorinostat -0.098 | silmitasertib 0.096 | [2] 0.008 | entospletinib 0.315

RNF113A (UniProt O15541)
inactive: [1] 0.009 | vorinostat -0.02 | silmitasertib -0.03 | [2] -0.004 | entospletinib 0.02

RBBP8 isoform 2 (UniProt Q99708)
inactive: [1] -0.035 | vorinostat 0.076 | silmitasertib -0.13 | [2] -0.028 | entospletinib -0.002

RAP1B (UniProt F5GZG1)
inactive: [1] -0.051 | vorinostat -0.054 | silmitasertib -0.004 | [2] -0.099 | entospletinib -0.026

RRAGA (UniProt Q7L523)
Sequence of UniProt Q7L523 (Q7L523 whole entry, looked up): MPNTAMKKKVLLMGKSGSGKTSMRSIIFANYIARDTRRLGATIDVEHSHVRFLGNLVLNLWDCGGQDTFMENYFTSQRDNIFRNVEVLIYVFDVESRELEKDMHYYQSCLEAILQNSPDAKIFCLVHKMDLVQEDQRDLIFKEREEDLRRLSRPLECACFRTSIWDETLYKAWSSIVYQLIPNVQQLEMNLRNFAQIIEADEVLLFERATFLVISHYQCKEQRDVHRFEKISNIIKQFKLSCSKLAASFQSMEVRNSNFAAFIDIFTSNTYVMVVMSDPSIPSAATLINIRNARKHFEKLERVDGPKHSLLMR
inactive: [1] -0.007 | vorinostat 0.099 | silmitasertib 0.039 | [2] -0.015 | entospletinib 0.05

RPLP0P6 (UniProt Q8NHW5)
inactive: [1] 0.009 | vorinostat 0.123 | silmitasertib 0.004 | [2] -0.003 | entospletinib 0.017
